Bioassay records as filed in PubChem.
Shown are actives, neighbours in structure and some others; about 7.6% of the full set was active somewhere.
VP16 counter – inhibits Gal4-VP16 luciferase reporter, ROR gamma counter-screen; Drosophila S2 Gal4-VP16 UAS-luciferase, luminescence, 20 h; hit rate 3.5% among 310,000; Potency, µM (series often up to 53.6 µM), for inactives: at the top dose activity, negative = inhibition, usual class: inhibitors;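 further: Gal4-VP16 expression switched on by copper sulfate through the metallothionein promoter; potency means the concentration at half of the fitted maximal effect; on the % scale 0 is the no-effect control and ±100 the full control effect; nearly all actives have a fitted effect of over 50% in size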
Giardia kill – kills Giardia lamblia; Giardia lamblia trophozoite viability; activity change, % at 7.66 µM, hits read low; hit rate 0.15% among 340,000; in the data active means activity change below about -80%; inconclusive means between about -30% and that limit;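 further: parasites exposed to compound for two days anaerobically before the ATP read; on the % scale 0 is the no-effect control and ±100 the full control effect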
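Each well holds 100 Giardia trophozoites and compound. After two days (48 hrs) at 37 deg C in anaerobic conditions, ATP is quantified by luminescence.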
p53 reactivation – re-activators of mutant p53; H1299 p53-A138V BP100-luciferase reporter, luminescence, 24 h; Potency, µM (series often up to 92.2 µM), without a hit: top-dose activity change, positive = activation, most hits filed as activators; hit rate 0.063% among 320,000; AID 504706; further: potency means the concentration at half of the fitted maximal effect; % of control where 0% means no effect; nearly all actives have a fitted effect of over 45% in size
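H1299 (p53-null), stable ts p53-A138V + BP100-Luc; 1000 cells/well, Opti-MEM/10% FBS; cpd 4 pt, 1:5; 24 h, 37 deg C, 5% CO2; detection reagent 10 min RT; luminescence.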
RORgamma inh – inhibitors of mouse ROR gamma transcriptional activity. P51450. Drosophila S2 Gal4-RORgamma UAS-luciferase reporter, 20 h. Potency, µM (highest dose often 53.6 µM), inactives show at the top dose activity change, negative = inhibition, most hits filed as inhibitors. hit rate 5.4% among 310,000; further: potency means the concentration at half of the fitted maximal effect; on the % scale 0 is the no-effect control and ±100 the full control effect; nearly all actives have a fitted effect of over 60% in size
Target sequence (P51450 whole entry, looked up, the tested form may be a part): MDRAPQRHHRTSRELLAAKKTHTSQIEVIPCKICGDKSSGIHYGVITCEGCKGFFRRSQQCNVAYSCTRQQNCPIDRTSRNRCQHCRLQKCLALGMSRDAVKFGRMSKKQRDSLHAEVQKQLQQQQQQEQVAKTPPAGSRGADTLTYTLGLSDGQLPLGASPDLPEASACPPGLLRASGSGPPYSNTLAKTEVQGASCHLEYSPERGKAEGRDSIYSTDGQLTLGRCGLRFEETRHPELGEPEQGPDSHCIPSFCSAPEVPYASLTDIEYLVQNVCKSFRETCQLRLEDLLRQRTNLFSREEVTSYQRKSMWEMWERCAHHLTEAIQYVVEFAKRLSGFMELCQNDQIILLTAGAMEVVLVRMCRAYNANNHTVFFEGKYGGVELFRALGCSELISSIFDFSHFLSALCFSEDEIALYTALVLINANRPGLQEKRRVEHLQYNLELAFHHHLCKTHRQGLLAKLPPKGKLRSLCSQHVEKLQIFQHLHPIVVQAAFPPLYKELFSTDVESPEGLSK
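ROR gamma transcriptional activity was tracked as Gal4-UAS luciferase output in stably transfected Drosophila Schneider cells, with compound added 1 hr before 700 uM copper sulfate induction and a 20 hr ambient-temperature incubation.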
ELG1 DNA repair – ELG1-dependent DNA repair inhibition; HEK293T ELG1-luciferase reporter, luminescence, 16 h; DNA damage induced by 5-fluorouridine; Potency, µM (top dose mostly 46.1 µM), without a hit: at the top dose activity change, negative = inhibition, hits mostly inhibitors; hit rate 2.3% among 330,000; further: potency means the concentration at half of the fitted maximal effect; on the % scale 0 is the no-effect control and ±100 the full control effect; nearly all actives have a fitted effect of over 55% in size
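Overnight (16 hr) co-exposure of 2,000 cells/well to 5-fluorouridine and compound at 37 °C preceded detection. Luciferase was quantified via ONE-Glo luminescence; loss of signal denotes inhibition.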
BRCA1 expr up – BRCA1 expression activation | MCF7-BRCA1-FFLuc reporter, luminescence, 48 h; response scale: scaled: vehicle 0%, 10 µM genistein 100% | Potency, µM (series often up to 46.1 µM), without a hit: at the highest dose activation, usual class: activators | hit rate 1.1% among 380,000; further: potency means the concentration at half of the fitted maximal effect; nearly all actives have a fitted effect of over 80% in size
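Activators of BRCA1 expression were detected as increased firefly luciferase luminescence in engineered MCF7 cells after 48 h compound incubation. Signals were scaled to genistein 10 microM as full activation.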
An asterisk follows results filed as active; ? = inconclusive; / = no result given; [ ] = another dose, or the depositor's remark. Unless noted, the call rests on the fitted dose curve; in most records, active means well fitted curve in the direction sought with a large enough effect; inconclusive means small, poorly fitted or top-dose-only effect, or another doubt; inactive means no such curve, though single readings can be large; an effect the other way counts as inactive or inconclusive.

SMILES | VP16 counter | Giardia kill | p53 reactivation | RORgamma inh | ELG1 DNA repair | BRCA1 expr up
CCn1c(COc2ccc(OC)cc2)nc2ccccc21 | -6.5% | -9.2 | 3.2% | ? | ? | 11.2µM*
O=C(CCCn1c(=O)c2sccc2n(Cc2ccc(F)cc2)c1=O)NCc1ccco1 | 27.0% | 18.2 | -11.6% | 38.3% | 20.6µM* | -91.3%
COc1ccccc1CNc1ncncc1-c1ccccc1CN(C)C | -2.7% | / | / | -12.0% | / | /
O=C(N/N=C/c1cccc2ccccc12)c1ccncc1 | -4.0% | -24.7 | -7.8% | -22.0% | 8.5% | -14.6%
Oc1ccccc1N=Cc1c(O)ccc2oc3c(c12)CCCC3 | 10µM* | 13.8 | 5.1% | 3.16µM* | ? | -36.1%
COc1ccc(CN2C(=O)C(O)(CC(=O)c3ccc4c(c3)OCO4)c3ccccc32)cc1OC (configuration not stated) | -3.9% | 4.0 | -2.1% | 26.1% | ? | -14.4%
Cc1c([N+](=O)[O-])c(C(=O)NC2CCCCC2)nn1C | -7.0% | 3.1 | 3.2% | 10.7% | -2.5% | 19.0%
Cc1ccc(-n2nc(C)c(/C=N/n3c(C)n[nH]c3=S)c2Cl)cc1 | -7.4% | -0.2 | -1.8% | 3.55µM* | -3.7% | 3.9%
O=C(COc1ccccc1)Nc1ccccc1F | -9.0% | -9.5 | 19.0% | -6.6% | ? | -4.8%
Cn1ccnc1SCC(=O)Nc1cccc2ccccc12 | 7.0% | 1.3 | 4.9% | -1.0% | ? | 23.0%
O=C(O)c1cc(Cl)c(Cl)cc1C(=O)N1CCOCC1 | 20.3% | 17.2 | -1.5% | 4.6% | 13.1% | 10.8%
CCCCNS(=O)(=O)c1ccc2nc(SCC(=O)c3ccccc3OC)[nH]c2c1 | -4.7% | 8.7 | 0.8% | 0.9% | 20.6µM* | -61.1%
CCCOc1ccc(CCc2n[nH]c(=S)n2-c2ccccc2)cc1 | -17.9%[10 µM] | -1.6 | -2.4% | 2.82µM* | -19.7% | -26.3%
Cc1n[nH]c(=S)n(/N=C/c2ccccn2)c1=O | -6.6% | 0.7 | 8.4% | -7.5% | 0.8% | -44.7%
O=C(N/N=C/c1ccccn1)c1cc(-c2ccccc2)nc2ccccc12 | 0.794µM* | 9.5 | 13.6% | 0.501µM* | 24.6% | -33.4%
CCCCCC(=O)NC(=S)Nc1ccc(Br)cc1C | ? | -18.8 | 11.8% | 10µM* | 25.9% | 0.0%
Cc1csc(SCC(=O)NC2CCCC2)n1 | / | -22.8 | -0.9% | / | 14.8% | 0.6%
O=C(NCCN1Cc2ccccc2C1=O)c1cccs1 | -2.5% | -16.0 | ? | 30.1% | ? | ?
COc1cc(C(C(=O)NC2CCCC2)N(C(=O)c2snc(C(N)=O)c2N)C2CCCC2)cc(OC)c1OC (configuration not stated) | 3.1% | 52.5 | -1.4% | 13.9% | 0.2% | -24.7%
CC(C)OCCOc1ccc2oc(-c3ccco3)cc(=O)c2c1 | ? | 1.4 | / | 127.0% | ? | 8.91µM*
CCc1nc2ccc(C(=O)NCCOc3ccc(OC)cc3)cn2c1N(CCN(C)C)CC1CC1 | / | / | / | / | / | 13.8%
COc1ccc(OC)c(NC(=O)CCc2nnc3ccc(NCc4ccco4)nn23)c1 | -9.9% | 10.2 | -3.4% | 4.2% | -8.5% | -5.3%
CCCn1c(SCC(=O)Nc2c(CC)cccc2CC)nnc1C(C)C | 8.6% | -8.9 | -1.5% | 19.1% | 16.0% | -3.3%
C=CCN(CC=C)S(=O)(=O)c1ccc(C(=O)Nc2nnc(CSC)o2)cc1 | 2.82µM* | 1.4 | -4.0% | 0.562µM* | 18.3µM* | -43.2%
CC(C)(C)c1csc(NC(=O)c2ccc(Br)o2)n1 | 6.9% | 20.2 | ? | ? | ? | 10µM*
SMILES | VP16 counter | Giardia kill | p53 reactivation | RORgamma inh | ELG1 DNA repair | BRCA1 expr up
NC(=O)c1ccccc1OCC(=O)Nc1ccc2c(c1)OCCO2 | / | -0.3 | 21.9% | / | ? | 3.55µM*
CC(C)c1ccc(NC(=S)N2CCCC(c3ccc(F)cc3)=N2)cc1 | -12.0% | -22.9 | -10.5% | 11.2µM* | -3.8% | -32.0%
CC1CCCCN1C(=O)COC(=O)c1ccc(N2CCCC2=O)cc1 (configuration not stated) | / | 1.3 | 0.4% | / | ? | 33.5%
Cc1nn(-c2ccccc2)c(C)c1/C=N/n1c(-c2ccccc2Br)n[nH]c1=S | -8.6% | 7.1 | -3.4% | ? | ? | -52.1%
S=C(NCCc1ccncc1)Nc1cccc2ccccc12 | ? | 6.4 | -0.3% | 10µM* | -7.5% | -14.0%
CC(C)(C)c1ccc(S(=O)(=O)N2CCc3nc4ccccc4c(C(=O)O)c3C2)cc1 | -1.5% | -26.3 | -0.9% | 0.1% | -6.4% | 5.1%
CS(=O)(=O)N1CCC2(CC1)CN(C(=O)Nc1cccc(C#N)c1)C2 | -15.0% | / | / | 2.9% | / | /
Cc1cccc(/C=N/n2c(C3CCCCC3)n[nH]c2=S)c1 | 7.08µM* | -28.2 | 18.3% | 3.16µM* | 11.9% | -22.9%
O=C(Nc1nc2cc3c(cc2s1)OCCO3)c1ccc([N+](=O)[O-])o1 | ? | -88.6* | ? | -44.8% | ? | -5.5%
COc1ccc(NS(=O)(=O)c2ccc3nc(COc4cccc5ccccc45)[nH]c3c2)cc1 | -7.8% | -0.9 | 10.8% | ? | 23.1µM* | -83.1%
CCCCCCCc1n[nH]c(=S)n1Cc1ccccc1 | ? | -16.9 | -0.2% | 1.26µM* | -19.3% | -2.3%
Cc1ccc(NC(=S)NCC2CCCO2)cc1C (configuration not stated) | 10µM* | -7.1 | 26.2% | ? | 24.0% | 24.1%
O=C(O)c1ccc(N/N=C/c2ccncc2)cc1 | ? | -2.0 | 13.6% | -39.1% | ? | 79.7%
CC1(C)Cc2c(cnn2-c2ccc(F)cc2)C(NC(=O)CN2CCCCC2=O)C1 (configuration not stated) | 15.8µM* | -26.8 | 0.5% | 3.55µM* | 5.4% | 13.2%
CC1(C)Cc2ccccc2C(=C(C#N)C#N)N1 | 8.8% | -18.6 | -3.8% | 23.9% | -6.3% | -2.8%
CCCCCCCC(=O)N/N=C(/C)c1c(O)cc(C)oc1=O | 22.4µM* | -10.3 | -1.8% | 8.91µM* | -5.6% | -20.2%
Cc1ccc2c(CN3CCN(Cc4ccccc4)CC3)cc(=O)oc2c1C | -4.6% | -25.2 | -6.1% | 1.9% | ? | -33.9%
COc1ccc(C(=O)Oc2c(CN3CCOCC3)cc(Cl)c3cccnc23)cc1OC | / | 16.5 | / | / | / | 19.0%
CC(=O)N1N=C(c2ccc(C)cc2)OC1c1ccc(C(C)C)cc1 (configuration not stated) | -6.4% | -0.7 | ? | -7.7% | ? | 7.94µM*
COc1ccc(C)cc1C1=Nc2ccccc2C1(C)C | ? | 1.6 | 6.1% | 12.6µM* | -1.4% | -15.2%
